{
  "source": "PubChem BioAssay (NCATS)",
  "note": "Unmarked numbers belong to inactive results. How the calls were made is not given here. Potency means the concentration at half of the fitted maximal effect.",
  "data": [
    {"tested_on": "HIV-1 nucleocapsid protein NCp7 (binding to TG oligonucleotide)", "test": "HIV Nucleocapsid (AID 346);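 further: potency is for inhibitors that block NC binding and lower polarization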", "conditions": "HIV-1 NC / fluorescein-TGTGTGTG probe, fluorescence polarization", "procedure,_shortened": "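10 nM TG4xF probe with 100 nM nucleocapsid protein in high-salt Hepes pH 7.5 (250mM NaCl) containing 1uM ZnCl2 and reducing agents. Compound inhibition of binding was read as fluorescein polarization after 1 hr at room temperature.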", "units": {"Potency": "µM"}, "values": [
      {"compound": "CS(=O)(=O)N1CCC2(CC1)CN(c1ccccn1)C2", "Potency": "> 20"},
      {"compound": "COCCn1c(=O)c(-c2cn(C)c3ccccc23)nc2cnc(Oc3ccccc3)nc21", "Potency": "> 20"},
      {"compound": "CN(C)c1ccc(-c2cncnc2NCc2cccnc2)cc1", "Potency": "> 20"},
      {"compound": "CC(C)CN1CCC2(CC1)CCN(C(=O)c1csnn1)CC2", "Potency": "> 20"},
      {"compound": "COc1ccc(-n2c(=O)c(-c3cccc(F)c3)nc3cncnc32)cc1", "Potency": "> 20"},
      {"compound": "COc1ccc(C(=O)N2CCC3(CC2)CN(C(=O)NC(C)C)C3)cc1", "Potency": "> 20"},
      {"compound": "c1ccc(CNc2ccnc(-c3cccnc3)n2)cc1", "Potency": "> 20"},
      {"compound": "COc1ccccc1CNc1ccnc(-c2ccc(N(C)C)cc2)n1", "Potency": "> 20"},
      {"compound": "c1ccc2c(N3CCNCC3)nc(-c3ccoc3)nc2c1", "Potency": "> 20"},
      {"compound": "CN1CCN(c2ncc3nc(-c4ccccc4)c(=O)n(CCc4ccccc4)c3n2)CC1", "Potency": "> 20"},
      {"compound": "CS(=O)(=O)N1CCC2(CCCN(C(c3ccccc3)c3ccccc3)C2)CC1", "Potency": "> 20"},
      {"compound": "Cc1noc(C)c1-c1nccc(-n2ccnc2)n1", "Potency": "> 20"},
      {"compound": "COCCn1c(=O)c(-c2ccc(OC)cc2)nc2cnc(OC)nc21", "Potency": "> 20"},
      {"compound": "N#CCCn1c(=O)c(-c2ccc(F)cc2)nc2cnc(N3CCOCC3)nc21", "Potency": "> 20"},
      {"compound": "CS(=O)(=O)Nc1cccc(-c2ccc3ncnc(N4CCOCC4)c3c2)c1", "Potency": "> 20"},
      {"compound": "O=C(c1cnccn1)N1CCC2(CCCN(c3ccc(-c4ccccc4)cc3)C2)CC1", "Potency": "> 20"}
    ]}
  ]
}
